The values below come from PubChem BioAssay (EPA / NIEHS).

Each structure is given as a SMILES string. Inconclusive results are not listed. Activity calls are given as the source filed them. How the source made its calls, unless noted: active means hit-call score of the fitted dose curve at least 0.9, where 1 is the maximum; inactive means score below 0.9.

Experiment [1] has as its target Nucleoli Translocation, AR (gene 367) (UniProt P10275). In words: UPITT_HCI_U2OS_AR_TIF2_Nucleoli_Antagonist: University of Pittsburgh U2OS Androgen Receptor-Transcriptional Intermediary Factor 2 (AR-TIF2) Antagonism High Content Imaging Assay for Nucleoli Translocation (AID 2283997; active means hit-call score of the fitted dose curve at least 0.9, where 1 is the maximum). The essentials: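 An antagonist-mode imaging screen: engineered U2OS (AR-RFP, TIF2-GFP) exposed to 20 uM compound, 0.2% DMSO. Activity reflects nucleolar red fluorescence change relative to DHT baseline.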

For experiment [2] the target is unchanged. Briefly: UPITT_HCI_U2OS_AR_TIF2_Nucleoli_Agonist: University of Pittsburgh U2OS Androgen Receptor-Transcriptional Intermediary Factor 2 (AR-TIF2) Agonism High Content Imaging Assay for Nucleoli Translocation (AID 2283998; active means hit-call score of the fitted dose curve at least 0.9, where 1 is the maximum). The essentials:
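Cells express human AR fused to red fluorescent protein and TIF2 fused to GFP. Red fluorescence in the nucleolar region was quantified by high-content imaging and fitted as gain-of-signal against a DMSO baseline. Compounds were tested at 0.195 to 50 uM final (0.5% DMSO).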

Experiment [3] addresses Ratio of Nucleoli Translocation and Cytoplasm, AR (gene 367) (UniProt P10275). Briefly: UPITT_HCI_U2OS_AR_TIF2_Nucleoli_Cytoplasm_Ratio_Antagonist: University of Pittsburgh U2OS Androgen Receptor-Transcriptional Intermediary Factor 2 (AR-TIF2) Antagonism High Content Imaging Assay for Ratio of Nucleoli Translocation and Cytoplasm (AID 2283999; active means hit-call score of the fitted dose curve at least 0.9, where 1 is the maximum;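 further: antagonists lower the DHT-driven ratio of nucleolar to cytoplasmic red signal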). The essentials: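 This antagonist-mode endpoint tracks AR-RFP localisation, the nucleolus-to-cytoplasm intensity ratio, in TIF2-GFP-coexpressing U2OS cells. DMSO stays at or below 0.5%; testing spans 20 uM single-dose and 0.195–50 uM series, with DHT setting the activity baseline.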

Experiment [4] has the same target. Briefly: UPITT_HCI_U2OS_AR_TIF2_Nucleoli_Cytoplasm_Ratio_Agonist: University of Pittsburgh U2OS Androgen Receptor-Transcriptional Intermediary Factor 2 (AR-TIF2) Agonism High Content Imaging Assay for Ratio of Nucleoli Translocation and Cytoplasm (AID 2284000; active means hit-call score of the fitted dose curve at least 0.9, where 1 is the maximum;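 further: hits raise the red nucleolar to cytoplasm ratio above vehicle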). The essentials: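 Primary screen at 20 uM final (0.2% DMSO), then triplicate confirmation and dose-response from 0.195 to 50 uM final (0.5% DMSO). Cells: U2OS with AR-RFP and TIF2-GFP. Endpoint is the nucleoli/cytoplasm red-fluorescence ratio, gain-of-signal vs DMSO.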

A short description of experiment [5]: CCTE_Harrill_HTTr_Viability_MCF7: CCTE's 6-hour Cell Viability Assessment for the High-Throughput Transcriptomics (HTTr) Platform, in MCF-7 cells cultured in DMEM + 10% fetal bovine serum, Harrill Lab (AID 2284010). The essentials: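 Eight-point concentration series, six-hour exposure. Propidium iodide exclusion imaged to assess membrane integrity as a cytotoxicity readout; bidirectional fitting was done with DMSO as negative control and activity baseline.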

A short description of experiment [6]: CCTE_Harrill_HTTr_Apoptosis_MCF7: CCTE's 6-hour Apoptosis Assessment for the High-Throughput Transcriptomics (HTTr) Platform, in MCF-7 cells cultured in DMEM + 10% fetal bovine serum, Harrill Lab (AID 2284011). The essentials: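 MCF-7 cells in DMEM + 10% fetal bovine serum were exposed to chemicals for 6 hours over an eight-point dilution series. Caspase-3/7 activation was imaged by high content imaging with CellEvent Caspase 3/7 Green; bidirectional fitting used DMSO as baseline.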

A short description of experiment [7]: CCTE_Shafer_MEA_acute_spike_number: CCTE's Neural Acute Assay for Total Number of Spikes, Shafer Lab (AID 2284008).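 On AC50: curve fitted for decrease in spike count so AC50 reflects inhibitors.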 The essentials: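 Primary rat cortical neurons on 16-electrode MEA wells; on DIV 13 or 15, 40-min baseline then 40-min recording with compound (0.03-40 uM) at 37 C. Spikes detected at 8x rms noise; percent change versus baseline, DMSO as negative control.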

Experiment [8] in a line: CCTE_Shafer_MEA_acute_firing_rate_mean: CCTE's Neural Acute Assay for Mean Firing Rate, Shafer Lab (AID 2284009).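 Further: analyzed for loss of signal so actives lower firing rate relative to DMSO.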 The essentials:
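Spontaneous spiking of primary rat cortical networks, DIV 13/15, 37 C. Compound 0.03-40 uM, n ≥3 wells; 40 min baseline vs 40 min treated. Endpoint fitted in loss-of-signal direction against DMSO.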

Experiment [9] can be described thus: CCTE_Harrill_HTTr_CellCount_MCF7: CCTE's Cell Proliferation Assessment for the High-Throughput Transcriptomics (HTTr) Platform, Harrill Lab (AID 2284012; active means hit-call score of the fitted dose curve at least 0.9, where 1 is the maximum;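 further: intended direction is loss of nuclei count meaning fewer cells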). The essentials: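 For this full-screen endpoint, MCF-7 cultures received eight compound dilutions for six hours. Well nuclei counts from Hoechst imaging were analyzed relative to DMSO.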
Experiment [10] is described as follows: CCTE_Shafer_MEA_acute_burst_number: CCTE's Neural Acute Assay for Single-Electrode Bursts, Shafer Lab (AID 2284013). The essentials:
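Burst totals were derived with adaptive spike detection (8x rms threshold) on filtered signals from rat cortical cultures; change relative to pre-treatment baseline after 40-min compound exposure (0.03-40 uM) was fitted in the negative direction against DMSO.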

Experiment [11] in a line: CCTE_Shafer_MEA_acute_burst_duration_mean: CCTE's Neural Acute Assay for Mean Burst Duration, Shafer Lab (AID 2284014).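 Further: hits are decreases in mean burst duration relative to DMSO controls.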 The essentials: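 Acute exposure of mature rat cortical networks (DIV 13 or 15) grown on microelectrode arrays to 0.03-40 uM compound. Mean burst duration compared with the 40-min pre-dose baseline over a 40-min post-dose recording at 37 C.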
A short description of experiment [12]: CCTE_Shafer_MEA_acute_per_burst_spike_number_mean: CCTE's Neural Acute Assay for Average Number of Spikes Per Burst, Shafer Lab (AID 2284015).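 Further: hits are decreases in mean spikes per burst versus baseline.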 The essentials:
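Rat primary cortical neurons on 48-well MEAs (DIV 13 or 15) were treated with 0.03-40 uM compound at 37 C. Mean spikes per burst over 40 min were recorded before and after exposure and expressed as percent change from baseline, relative to DMSO.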

Experiment [13] is described as follows: CCTE_Shafer_MEA_acute_interburst_interval_mean: CCTE's Neural Acute Assay for Mean Interburst Interval, Shafer Lab (AID 2284016).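 Further: percent change of mean interburst interval versus each well's own pre-dose baseline; curves fitted for decrease in interburst interval relative to DMSO.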 The essentials: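 Rat primary cortical neurons on 48-well MEAs at DIV 13 or 15 were exposed acutely to 0.03-40 uM. Spikes detected at 8x rms noise, 37 C. Mean interburst interval from 40 min recordings expressed as percent change from 40 min pre-treatment baseline.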

A short description of experiment [14]: CCTE_Shafer_MEA_acute_burst_percentage_mean: CCTE's Neural Acute Assay for Percentage of Spikes in a Burst, Shafer Lab (AID 2284017). The essentials: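 Primary rat cortical neurons on 48-well MEA plates, treated on DIV 13 or 15 at 0.03-40 uM. Spikes detected at 8x rms noise at 37C; percent change from 40-min baseline to 40-min post-dose recording, fitted versus DMSO.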

Experiment [15] is described as follows: CCTE_Shafer_MEA_acute_burst_percentage_std: CCTE's Neural Acute Assay for Standard Deviation of Burst Percentage, Shafer Lab (AID 2284018).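 Further: fitted in the negative direction so actives lower burst percentage SD.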 The essentials:
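Primary rat cortical neurons on 16-electrode MEA wells were recorded 40 min at baseline (DIV 13 or 15), then 40 min after compound (0.03-40 uM), at 37 C. Well value is SD across electrodes of spikes-in-bursts/total spikes; endpoint is percent change, DMSO-referenced.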

Experiment [16] can be described thus: CCTE_Shafer_MEA_acute_per_network_burst_spike_number_mean: CCTE's Neural Acute Assay for Average Number of Spikes in a Network Burst, Shafer Lab (AID 2284019). The essentials: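 Acute exposure of rat primary cortical networks (DIV 13/15) on MEAs; adaptive spike detection at 8x rms noise, 37 C. Percent change in spikes per network burst after 40 min with compound (0.03-40 uM), negative direction vs DMSO.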

A short description of experiment [17]: CCTE_Shafer_MEA_acute_per_network_burst_spike_number_std: CCTE's Neural Acute Assay for Standard Deviation of Number of Spikes in a Network Burst, Shafer Lab (AID 2284020).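 Further: fitted for decrease in spike-number SD versus DMSO so actives lower it.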 The essentials: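 Acute MEA exposure, rat cortical neurons, 0.03-40 uM. Per-well % change versus own baseline; DMSO as negative control.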
Experiment [18] in a line: CCTE_Shafer_MEA_acute_per_network_burst_electrodes_number_mean: CCTE's Neural Acute Assay for Mean Number of Electrodes in a Network Burst, Shafer Lab (AID 2284021).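 Further: curves fitted for decreases only so hits reduce electrodes per burst.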 The essentials:
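Rat primary cortical neurons on 16-electrode MEA wells were recorded 40 min at baseline on DIV 13 or 15, then 40 min after compound (0.03-40 uM), at 37 C. Value is percent change per well, fitted in loss direction versus DMSO.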

The nature of experiment [19]: CCTE_Shafer_MEA_acute_network_burst_percentage: CCTE's Neural Acute Assay for Percentage of Network Bursts, Shafer Lab (AID 2284022).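 Further: curves fitted for loss so actives lower network burst percentage.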 The essentials:
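Primary rat cortical neurons on 16-electrode MEA wells, treated on DIV 13 or 15 with compound (0.03-40 uM); 40-min baseline and 40-min post-exposure recordings at 37 C. Value is percent change in spikes within network bursts versus baseline, DMSO negative control.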

For experiment [20], the system named is DIO1 (gene 1733). In words: CCTE_GLTED_hDIO1: CCTE's human Deiodinase 1 (DIO1) Inhibition Assay, Great Lakes Toxicology and Ecology Division (GLTED) Lab (AID 2283987; active means hit-call score of the fitted dose curve at least 0.9, where 1 is the maximum;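 further: isolated human DIO1 enzyme in a cell-free setup rather than cells; enzyme activity read as free iodide liberated from substrate via Sandell-Kolthoff colorimetry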). The essentials: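 Cell-free human DIO1 enzyme was incubated with test chemical for 3 h, and iodide released from substrate was measured by Sandell-Kolthoff absorbance. Loss of signal versus DMSO baseline indicated inhibition; plates were run in triplicate.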

Nucleoli Translocation, AR (gene 367), sequence (P10275 whole entry, looked up): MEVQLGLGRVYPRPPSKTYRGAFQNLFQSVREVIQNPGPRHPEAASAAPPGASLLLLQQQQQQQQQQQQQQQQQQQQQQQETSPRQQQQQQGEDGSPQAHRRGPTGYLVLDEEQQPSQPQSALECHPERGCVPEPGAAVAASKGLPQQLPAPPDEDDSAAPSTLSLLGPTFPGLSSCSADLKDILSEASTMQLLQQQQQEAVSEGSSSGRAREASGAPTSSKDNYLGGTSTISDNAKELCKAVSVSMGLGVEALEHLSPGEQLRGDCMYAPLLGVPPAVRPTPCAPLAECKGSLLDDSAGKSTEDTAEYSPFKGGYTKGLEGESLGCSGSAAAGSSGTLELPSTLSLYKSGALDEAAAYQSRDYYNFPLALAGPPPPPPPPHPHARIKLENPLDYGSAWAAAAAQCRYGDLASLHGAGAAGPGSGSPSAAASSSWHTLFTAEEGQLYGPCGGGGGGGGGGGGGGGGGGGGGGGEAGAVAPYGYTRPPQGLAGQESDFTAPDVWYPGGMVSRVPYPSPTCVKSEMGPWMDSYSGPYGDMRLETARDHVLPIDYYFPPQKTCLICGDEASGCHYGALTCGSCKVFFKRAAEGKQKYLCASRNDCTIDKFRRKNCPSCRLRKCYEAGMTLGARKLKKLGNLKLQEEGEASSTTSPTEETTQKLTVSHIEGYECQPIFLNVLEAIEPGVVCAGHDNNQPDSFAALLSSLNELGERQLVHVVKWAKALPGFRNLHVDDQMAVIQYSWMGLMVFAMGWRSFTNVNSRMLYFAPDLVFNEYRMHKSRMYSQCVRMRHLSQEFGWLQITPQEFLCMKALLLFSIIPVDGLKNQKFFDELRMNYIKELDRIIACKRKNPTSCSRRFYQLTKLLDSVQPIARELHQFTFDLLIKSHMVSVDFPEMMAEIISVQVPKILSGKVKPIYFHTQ
Ratio of Nucleoli Translocation and Cytoplasm, AR (gene 367), sequence (P10275 whole entry, looked up): as above

Take `O=Nc1ccc(Nc2ccccc2)cc1`: the AC50 – broadly, the midpoint of the concentration-response curve, whichever way the signal moves – is 2560 nM (active) in [1] and 2510 nM (active) in [3]. Further, the compound was called inactive in experiment [2], in experiment [4], in experiment [5] and in experiment [6].
`CCCOCC(C)O` (stereo unspecified): the compound was called inactive in experiment [1], in experiment [2], in experiment [3], in experiment [4], in [5] and in experiment [6].
For `C=CCOC(=O)CCC1CCCCC1`, the compound was called inactive in [7], in [8], in [5], in experiment [6], in [9] and in experiment [10]. For the same compound, the outcome in [11], in experiment [12], in experiment [13], in experiment [14], in experiment [15] and in experiment [16] was inactive. Further, the call in [17], in experiment [18] and in experiment [19] was inactive.
In the case of `CC[Si](OC(C)=O)(OC(C)=O)OC(C)=O`, the compound was classed as inactive in [7], in [8], in experiment [11], in [12], in experiment [13] and in [14]. Moreover, the compound was classed as inactive in experiment [15], in [16], in [17], in experiment [18] and in [19]. In [10], the AC50 was 429 nM (active).
In the case of `N#Cc1ccc(CC(=NNC(=O)Nc2ccc(OC(F)(F)F)cc2)c2cccc(C(F)(F)F)c2)cc1`, the result in experiment [5] and in [6] was inactive.
Take `CCCCCCCCCCCCCC(=O)O`: in experiment [20], the AC50 was 166000 nM (active). Besides, the outcome in experiment [5], in experiment [6] and in experiment [9] was inactive.
With `BrC1CCC(Br)C(Br)CCC(Br)C(Br)CCC1Br` (stereo unspecified), the AC50 in experiment [1] was 43500 nM (active). In addition, the compound was called inactive in experiment [2], in experiment [3], in experiment [4], in [5], in experiment [6] and in experiment [9].
For the compound `CNC[C@H](O)c1cccc(O)c1`, the result in experiment [5] and in [6] was inactive.
For `CCC(=O)OCc1ccccc1`, the compound was classed as inactive in [7], in [8], in experiment [5], in [6], in experiment [9] and in experiment [10]. For the same compound, the compound was classed as inactive in experiment [11], in experiment [12], in experiment [13], in [14], in [15] and in experiment [16]. For the same compound, the compound was classed as inactive in experiment [17], in experiment [18] and in [19].
`C[C@H]1C[C@@H]2[C@H]([C@@H](O)C[C@@]3(C)[C@H]2CC[C@]3(O)C(=O)CO)[C@@]2(C)C=CC(=O)C=C12`: the AC50 in experiment [7], in [8] and in experiment [10] was 3 nM (active) each time. Besides, the result in experiment [5], in experiment [6], in experiment [9], in experiment [11], in experiment [12] and in experiment [13] was inactive. Also, the result in experiment [14], in [15], in experiment [16], in experiment [17], in [18] and in experiment [19] was inactive.
As for `CCCCC(CC)COC(=O)/C=C\C(=O)OCC(CC)CCCC` (stereo unspecified), the compound was called inactive in experiment [1], in experiment [2], in experiment [3], in [4], in [5] and in [6]. In addition, the call in experiment [9] was inactive.
